{"source": "PubChem BioAssay (NCI)", "note": "This is part of a sample that, as a whole, favours compounds with a hit. Of some 83,000 tested, about 20% had one in any assay.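 96-well plates, one dose, 48 hours. Percent growth reported; active if below 10.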 Unmarked numbers belong to inactive results. Calls of active or inactive are those of the source.", "data": [{"tested_on": "A549/ATCC NSCLC", "assay": "NCI-60 one-dose screen, 48 h (100 = growth as untreated, 0 = no growth, -100 = all killed)", "conditions": "10 µM unless noted", "protocol": "Growth inhibition of the A549/ATCC human Non-Small Cell Lung tumor cell line is measured as a screen for anti-cancer activity. Cells are grown in 96 well plates and exposed to the test compound for 48 hours. Compounds are tested at a single concentration, which is 10^-5 M for most compounds. The reported endpoint is percent growth (GI% or GIPRCNT), where numbers from 0 - 100% represent growth inhibition, and numbers from -100% - 0 represent cell death. For example, a value of 40 represents 60% growth inhibition. A value of 0 means no net growth occurred over the course of the experiment. A value of -40 indicates 40% of cells at the beginning of the experiment died by the end of the experiment. A value of -100 means all cells are dead at the end of the experiment.\nNCI-60 Human Tumor Cell Lines Screen was performed using the standard one-dose NCI protocol, which is described in more detail at https://dtp.cancer.gov/discovery_development/nci-60/default.htm.\nCompounds with GIPRCNT values below 10 were considered active. Activity score was based on GIPRCNT using the following formula: […]\nScore is 0 for GIPRCNT values of 100 or above, 50 for GIPRCNT values of 0, and 100 for GIPRCNT values of -100.", "values": [{"compound": "Cc1nc2cc(Nc3nc(NCCO)nc(Nc4ccc(F)cc4)n3)ccc2n1Cc1ccccc1", "growth": "74.1%"}, {"compound": "COc1cc(/C=C2\\C(=O)Nc3ccccc32)cc(OC)c1O", "growth": "67.9%"}, {"compound": "CCCCc1ccc(C(O)(CCN2CC3CCC(CC3)C2)c2ccccc2)cc1", "note": "(stereo not given)", "growth": "96.2%"}, {"compound": "O=c1[nH]c(=S)c2c(n1CCCO)CCC2", "growth": "100%"}, {"compound": "COc1cc(C(F)(F)F)ccc1-c1cc(-c2ccc(F)cc2)n[nH]1", "growth": "64.9%"}, {"compound": "CCCCC/C=C\\C/C=C/CCCCCCCCNC(=O)Nc1ccc([N+](=O)[O-])cc1", "growth": "97%"}, {"compound": "c1ccc2cc(-c3n(Cc4ccc5ccccc5n4)c4ccccc4[n+]3Cc3ccc4ccccc4n3)ccc2c1", "growth": "6.23% (active)"}, {"compound": "Brc1ccc(SCN(CSc2ccc(Br)cc2)Cc2ccccc2)cc1", "growth": "45.8%"}, {"compound": "CN(C)c1ccc(/C=C(\\C#N)c2cc3ccccc3n2C)cc1", "growth": "24.6%"}, {"compound": "CCCCCn1c(=N)n(CC(O)COc2cccc(C)c2)c2ccccc21", "note": "(stereo not given)", "growth": "7.6% (active)"}, {"compound": "CCC(C)[C@H]1O[C@]2(CC[C@@H]1C)C[C@@H]1C[C@@H](C/C=C(\\C)[C@@H](OC3C[C@H](OC)C(O[C@H]4C[C@H](OC)[C@@H](O)[C@H](C)O4)[C@H](C)O3)[C@@H](C)/C=C/C=C3\\CO[C@@H]4[C@H](O)C(C)=C[C@@H](C(=O)O1)[C@]34O)O2", "note": "(stereo not given in full)", "growth": "21.3%"}, {"compound": "NS(=O)(=O)c1ccc(C(=O)N/N=C(\\CS(=O)(=O)c2ccccc2)c2cc3cc(Br)ccc3o2)cc1", "growth": "87%"}, {"compound": "O=C(O)C[C@H](O)C[C@H](O)/C=C/c1c(C2CC2)nc2ccccc2c1-c1ccc(F)cc1", "growth": "105%"}, {"compound": "COc1ccc(/C=C2\\CN(Cc3cn(CCCNc4ccnc5cc(Cl)ccc45)nn3)C/C(=C\\c3ccc(OC)cc3)C2=O)cc1", "growth": "65.7%"}, {"compound": "C[C@@H](Oc1cc(-c2cnn(C3CC4(CCCNC4)C3)c2)cnc1N)c1c(Cl)ccc(F)c1Cl", "note": "(stereo not given in full)", "growth": "16.6%"}, {"compound": "O/N=C/c1cccs1", "growth": "98%"}, {"compound": "COc1ccc(CSc2nc3cc(OC)c(OC)cc3c(=O)n2-c2ccc(Cl)cc2)cc1", "growth": "103%"}, {"compound": "Cn1c(=O)c2c(-c3ccccc3F)n(-c3ccc4c(c3)OCO4)cc2n(C)c1=O", "growth": "99.8%"}, {"compound": "COC(=O)[C@H]1CCCN1C(=O)[C@H]1CCCN1C(=O)[C@@H](Cc1c[nH]c2ccccc12)NC(=S)Nc1cc(C(F)(F)F)cc(C(F)(F)F)c1", "growth": "31%"}, {"compound": "COc1ccc(C2CC(c3cc(OC)c(OC)c(OC)c3)=NN2c2ccc(S(N)(=O)=O)cc2)cc1", "note": "(stereo not given)", "growth": "44.5%"}, {"compound": "c1ccc(-c2n(Cc3ccc4ccccc4n3)c3ccccc3[n+]2Cc2ccc3ccccc3n2)cc1", "growth": "13.7%"}, {"compound": "Cc1cc(O)cc2c1[C@H]1CC[C@]3(C)[C@@H](O)CC[C@H]3[C@@H]1C=C2", "growth": "86.9%"}, {"compound": "O=S(=O)(Nc1ncccn1)c1ccc(Nc2ccc3nnc(-c4ccncc4)n3n2)cc1", "growth": "104%"}, {"compound": "CCOC(=O)C1=C(C)N2C(=NC3=C(CCCC/C3=C\\c3ccccc3)C2c2ccccc2)S1", "note": "(stereo not given)", "growth": "99.1%"}, {"compound": "COc1ccccc1CNCCCCCCCCCCCCN1C(=O)c2ccc3c4c(ccc(c24)C1=O)C(=O)N(CCCCCCCCCCCCNCc1ccccc1OC)C3=O", "growth": "75.4%"}, {"compound": "CCCCOC(=O)C1OC(Oc2ccc3c(C)cc(=O)oc3c2)[C@@H](OC(C)=O)C(OC(C)=O)C1OC(C)=O", "note": "(stereo not given in full)", "growth": "96.3%"}, {"compound": "COc1ccc(/C=C/C(=O)N2CCC(O)CC2)cc1OC1CCCC1", "growth": "91.4%"}, {"compound": "COc1ccc(OC2=CC(=O)c3ccc(C)nc3C2=O)cc1", "growth": "96.4%"}, {"compound": "CC1=CN2C(=NC3=C(CCCC/C3=C\\c3ccccc3)C2c2ccccc2)S1", "note": "(stereo not given)", "growth": "108%"}, {"compound": "Cc1ccc(N(CSc2ccc(Cl)cc2)CSc2ccc(Cl)cc2)cc1", "growth": "28.5%"}, {"compound": "CCCCc1ccc(NC(=O)C(F)(F)F)cc1", "growth": "102%"}, {"compound": "Oc1cccc(Nc2nc(-c3ccccn3)cs2)c1", "growth": "94.8%"}, {"compound": "OC[C@@H](O)[C@@H](O)CO", "growth": "104%"}, {"compound": "O=c1nc(NO)[nH]c(=O)n1Cc1ccc(F)cc1", "growth": "104%"}, {"compound": "COCCOC1=C(Cl)C(=O)c2ccccc2C1=O", "growth": "21.6%"}, {"compound": "COc1ccc(-c2c3c(N)c4c(nc3nc3c2c(C)nn3-c2ccccc2)CCCC4)cc1", "growth": "76.6%"}, {"compound": "N#CCCN1CCN(CCC#N)C1=S", "growth": "97.4%"}, {"compound": "O=C1C(N2CCOCC2)=Cc2cccc3cccc1c23", "growth": "88.5%"}, {"compound": "Cn1c2c(cc(S(=O)(=O)c3ccccc3)c1=O)CCc1c-2cnn1-c1cccc(Cl)c1", "growth": "85.6%"}, {"compound": "CCOc1ccc(/C=N\\N2CCCCCC2)cc1OCC", "growth": "106%"}]}]}
